This note sets out measurements from PubChem BioAssay AID588342 (National Center for Advancing Translational Sciences (NCATS), 2011).

In all, about 360,000 compounds went through this assay and about 25,000 (6.9%) were called active. Where a call stands in place of a potency, no number is given. Roughly 9% stayed inconclusive and do not appear here. This is one part of a sample in which actives are shown more often than they occur. Calls come from the whole dose curve; as a rule, active = well fitted inhibition curve with a large enough effect; inconclusive = small, poorly fitted or top-dose-only effect; inactive = flat fitted curve, though single readings scatter.
Potency is the fitted concentration of half-maximal effect.

Sequence of Luciferin 4-monooxygenase (Photinus pyralis) (P08659 whole entry, looked up): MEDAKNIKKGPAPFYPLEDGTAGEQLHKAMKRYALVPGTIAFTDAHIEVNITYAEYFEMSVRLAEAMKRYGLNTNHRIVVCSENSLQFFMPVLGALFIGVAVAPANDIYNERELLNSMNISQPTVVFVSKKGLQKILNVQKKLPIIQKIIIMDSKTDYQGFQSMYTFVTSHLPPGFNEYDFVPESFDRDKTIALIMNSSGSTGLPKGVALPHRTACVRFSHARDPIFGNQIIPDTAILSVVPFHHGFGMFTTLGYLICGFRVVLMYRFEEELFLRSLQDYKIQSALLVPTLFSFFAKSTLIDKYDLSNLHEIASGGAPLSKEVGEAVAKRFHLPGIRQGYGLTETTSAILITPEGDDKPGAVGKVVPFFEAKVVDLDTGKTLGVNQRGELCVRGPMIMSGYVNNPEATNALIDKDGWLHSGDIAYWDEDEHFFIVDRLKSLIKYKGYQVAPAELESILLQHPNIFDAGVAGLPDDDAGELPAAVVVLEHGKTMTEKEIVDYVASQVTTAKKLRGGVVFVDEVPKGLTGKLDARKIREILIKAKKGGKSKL

The test addresses Luciferin 4-monooxygenase (Photinus pyralis) (UniProt P08659). As to the kind of experiment: qHTS profiling assay for firefly luciferase inhibitor/activator using purifed enzyme and Km concentrations of substrates (counterscreen for miR-21 project). Note: nearly all actives have a fitted effect of over 55% in size. The following applies: purified FLuc, luminescence inhibition; series mostly up to 57.5 µM. A digest of the protocol:
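Purified P. pyralis luciferase, 10 nM final, with Km-level 10 uM D-luciferin and 10 uM ATP in 50 mM Tris acetate pH 7.5, 10 mM Mg acetate, 0.01% Tween-20, 0.05% BSA; 6-point qHTS titration about 60 µM downward; luminescence read.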
A general note: qHTS replaces the single test concentration by a dilution series.
As to `CCOC(=O)c1cnc(SCC(=O)Nc2ccccc2C(=O)OC)nc1N`, the Potency result was “inactive”. Regarding `Cc1c(Cl)cccc1NC(=O)C1CCCN(c2ncnc3onc(C)c23)C1` (stereo not given), the Potency result was “inactive”. With `Cc1ccc(CCNC(=O)c2nnc(Cc3cccc(F)c3)o2)cc1`, the Potency entry is “inactive”. `Cc1ccc(Cn2c(SCC(=O)N/N=C/c3ccccc3OCC(=O)O)nc3ccccc32)cc1`: the Potency result is “inactive”. Next, `COc1cc(CC(=O)Nc2nc(-c3ccc(F)c(F)c3)cs2)cc(OC)c1OC`: “inactive”; `Cc1ccc(S(=O)(=O)N(Cc2nc(-c3ccc(Cl)cc3)no2)C2CCCCC2)cc1`: “inactive”. Next, `Cc1cc(Br)ccc1NC(=O)Cn1cnc2sc(C)c(S(=O)(=O)N3CCN(C)CC3)c2c1=O`: “inactive”. Next, `CCOc1ccc(N2C(=O)CC(N(CCc3ccc(OC)c(OC)c3)C(=S)Nc3ccccc3)C2=O)cc1` (stereo not given): “inactive”; `CC(=O)Oc1ccc(N(C(C)=O)S(=O)(=O)c2ccc3ccccc3c2)cc1Br`: “inactive”. With `COc1ccc(N2CCN(C(=O)c3c(C)oc4nc(C)nc(N5CCCC5)c34)CC2)cc1`, the Potency result was “inactive”.

In the case of `O=C(O)c1cc(S(=O)(=O)Nc2ccc3cn[nH]c3c2)ccc1Br`, the Potency result was “inactive”. `NS(=O)(=O)c1cccc(NC(=O)COC(=O)/C=C/c2ccco2)c1`: the Potency entry was “inactive”. With `COc1cccc(C(=O)NNC(=O)/C=C/c2ccccc2)c1`, the Potency entry is “inactive”. As to `CC(C)Cc1nnc(NC(=O)CCc2ccccc2)s1`, the Potency entry is “inactive”. Next, `COC(=O)c1cccc(C(=O)N2CCCC(Nc3ccc4c(c3)OCCO4)C2)c1` (stereo not given): “inactive”; `C/C(=N\NC(=O)Cc1ccc(Br)cc1)c1cccnc1`: “inactive”; `COc1cc(C(=O)NCCc2csc3nc(-c4ccccc4C)nn23)cc(OC)c1OC`: “inactive”. Next, `COc1cc(C(=O)OCc2ccc([N+](=O)[O-])cc2)cc(OC)c1OC`: “inactive”; `Cc1ccc(C)n1-c1nnc(N2CCC(C(=O)NCc3ccccc3Cl)CC2)s1`: “inactive”; `Cc1ccc(C(=O)/C=C/c2c(C)nn(-c3ccccc3)c2Cl)cc1`: 6.01 µM (active).

As for `CCOc1cc(NC(=S)NCCCOC)c(OCC)cc1NC(=O)c1ccco1`, the Potency result is “inactive”.

Regarding `COc1cc(C(CC(=O)NCCC(C)C)N2Cc3ccccc3C2=O)cc(OC)c1OC` (stereo not given), the Potency result is “inactive”. `CNC(=O)c1ccc(-c2nc(CN3CCc4ccccc43)c(C)o2)cc1`: the Potency result was “inactive”. Turning to `COc1ccc(OC)c(NC(=O)CSC2=Nc3ccccc3C3=NC(CC(=O)NCCc4ccccc4)C(=O)N23)c1` (stereo not given), the Potency entry was “inactive”. The value for `CC(=O)Nc1ccc(S(=O)(=O)Nc2ccc(N3CCOCC3)c(F)c2)cc1` was “inactive”.

As for `Cc1ccc(C)c(NC(=O)CSC2=Nc3ccccc3N=C(c3ccc(F)cc3)C2)c1`, the Potency entry was “inactive”. The value for `Cc1cc(NC(=O)c2cnn3cccnc23)n(-c2ccccc2)n1` was “inactive”. For `CC1=C(C(=O)OCc2ccc(C)cc2)C(c2c(Cl)cccc2Cl)CC(=O)N1` (stereo not given), the Potency result was “inactive”. Turning to `COc1cc(NC(=O)CSc2nc3nc(C)c(Cc4ccc(C)cc4)c(C)n3n2)cc(OC)c1OC`, the Potency entry is “inactive”. Regarding `Cc1cccc(OCC(=O)Nc2ccc(NC(=O)c3ccco3)c(C)c2)c1`, the Potency result is “inactive”.

For the molecule `CCOc1ccc(S(=O)(=O)N2CCC(C(=O)NCC(=O)Nc3cccc(Cl)c3C)CC2)cc1`, the Potency entry is “inactive”. Next, `O=C(NCc1ccccc1CN1CCCC1)C1CCN(S(=O)(=O)c2ccc(Cl)cc2)CC1`: “inactive”. The value for `Oc1ccc(-c2nncn2-c2ccccc2)cc1` was “inactive”; that for `Cc1cccc(NC(=O)/C=C/c2ccc3c(c2)OCO3)n1` was 0.849 µM (active).

On to `CC(=O)OCCN(CCCn1c(-c2ccncc2)nc2ccccc21)c1nc(-c2ccc(C)cc2)cs1`, for which the Potency result was “inactive”. In the case of `Cn1c2c(c(=O)n(C)c1=O)C(c1cccc([N+](=O)[O-])c1)Nc1ccccc1O2` (stereo not given), the Potency result was “inactive”.

With `CCOc1ccc(C(=O)CCC(=O)NC2=NCCS2)cc1`, the Potency result is “inactive”. The value for `COc1ccc(-c2cc(-c3ccc(F)cc3)nc3c2COc2ccccc2-3)cc1` was “inactive”.

Take `COc1cccc(CC(=O)Nc2ccc(-c3csc(C)n3)cc2)c1`: the Potency was 16.9 µM (active). Turning to `CSc1ccccc1C(=O)NCc1ccccc1`, the Potency entry is “inactive”. For `N=c1oc2ccccc2cc1C(=O)NCc1ccccc1`, the Potency is 9.53 µM (active).

With `CC(=O)N1CCN(C(=O)c2cc(-c3ccc(C)o3)nc3ccccc23)CC1`, the Potency is 4.78 µM (active). The value for `O=C(CSc1nnc2ccccn12)c1ccccc1` was 23.9 µM (active). Consider `CCOc1ccc(NC(=O)C(=O)NCCc2csc3nc(-c4ccccc4F)nn23)cc1`, for which the Potency result was “inactive”.

`CCCCN(CC)CCNC(=O)CCNC(=O)Cn1ccc2ccccc2c1=O`: the Potency entry was “inactive”. For the molecule `COc1cc(C(=O)Nc2ccc(OCc3cc(=O)n4ccc(C)cc4n3)cc2)cc(OC)c1OC`, the Potency result is “inactive”.

On to `O=S(=O)(Nc1cccc(-c2ccc(N3CCOCC3)nn2)c1)c1ccc(Cl)c(Cl)c1`, for which the Potency is 5.36 µM (active). In the case of `O=C(CSc1ncc(S(=O)(=O)c2ccc(Br)cc2)c(=O)[nH]1)Nc1ccc2c(c1)OCCO2`, the Potency is 9.53 µM (active). Take `CCOc1ccc(N/C=C/C(=O)c2ccccc2)cc1`: the Potency is 0.269 µM (active). For `COc1ccc(OC)c(NC(=O)CSc2nc3ccccc3nc2N2CCCCC2)c1`, the Potency result was “inactive”. On to `O=C(c1cc(-c2ccc(O)cc2)on1)N1CCOCC1`, for which the Potency was 9.53 µM (active). Next, `Cc1c(C)n(Cc2ccc(Cl)cc2)c2ccc(C(=O)N3CCN(c4ccccc4F)CC3)cc12`: “inactive”. Regarding `C#CCN1CC(C)/C(=N/O)CC1C` (stereo not given), the Potency result was “inactive”. For the molecule `CCN(CC)c1ccc(NC(=O)Cn2nc3c(cc2=O)CCCC3)c(C)c1`, the Potency entry was “inactive”. Regarding `c1ccc(CN=C2Nc3ccccc3CS2)nc1`, the Potency was 12 µM (active).
